# According to PubChem BioAssay (NCATS):
# Records with an inconclusive call do not appear. Where a call stands in place of a potency, no number is given. Active and inactive are the calls of the source. Unless noted, calls come from the whole dose curve; as a rule, active = well fitted curve in the direction sought with a large enough effect; inconclusive = small, poorly fitted or top-dose-only effect, or another doubt; inactive = no such curve, though single readings can be large; an effect the other way counts as inactive or inconclusive.
# Key:
# [1] = Primary qHTS for inhibitors of La Crosse Virus (LACV) - induced cell death in SH-SY5Y cells (AID 1508616);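 note: top concentration of the series differs between compounds; higher means more rescue of cells from virus-induced death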
# Procedure, shortened: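 Cytopathicity rescue screen: compounds pinned onto SH-SY5Y cells, which are then infected with LACV (MOI 0.01) and held 6 days at 37C. Percent activity is scaled between infected DMSO control and uninfected DMSO control.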
# [2] = biological target: Calcium and integrin-binding protein 1 (Homo sapiens) (UniProt Q99828); experiment: Validation qHTS for Identification of Calcium Integrin Binding protein 1 (CIB1) Competitor (AID 1508618)
# Chain of Calcium and integrin-binding protein 1 (Homo sapiens) (Q99828 whole entry, looked up): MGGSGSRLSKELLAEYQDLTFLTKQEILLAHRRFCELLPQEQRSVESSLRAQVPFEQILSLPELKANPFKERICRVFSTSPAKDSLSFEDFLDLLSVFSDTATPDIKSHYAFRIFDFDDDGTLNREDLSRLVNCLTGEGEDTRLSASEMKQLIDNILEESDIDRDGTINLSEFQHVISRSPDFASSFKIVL
# Procedure, shortened: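 Fluorescence polarization with 1 uM CIB1-GST and 100 nM FITC-alphaIIb peptide in HEPES pH 7.4, NaCl, 5 mM CaCl2, Tween20. Compounds at up to 114 uM final, preincubated with protein 15 min; read after 15 min more at RT.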
# [3] = Primary qHTS for small molecule stabilizers of the endoplasmic reticulum resident proteome: Secreted ER Calcium Modulated Protein (SERCaMP) assay (AID 1508630)
# Procedure, shortened: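 The SH-SY5Y reporter protocol was run at 3 concentrations up to 38.3 uM (primary) or 11 concentrations (follow-up): 16 h compound, 100 nM thapsigargin for 4 h, then extracellular luciferase luminescence.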
# Papain (Carica papaya) = Papain (Carica papaya) (UniProt P00784); experiment: Primary qHTS assay for inhibitors of the protease papain (AID 1645873);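 note: papain turnover of Z-FR-AMC read as the AMC fluorescence gain over 10 min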; note: potency is the fitted concentration of half-maximal effect
# Chain of Papain (Carica papaya) (P00784 whole entry, looked up): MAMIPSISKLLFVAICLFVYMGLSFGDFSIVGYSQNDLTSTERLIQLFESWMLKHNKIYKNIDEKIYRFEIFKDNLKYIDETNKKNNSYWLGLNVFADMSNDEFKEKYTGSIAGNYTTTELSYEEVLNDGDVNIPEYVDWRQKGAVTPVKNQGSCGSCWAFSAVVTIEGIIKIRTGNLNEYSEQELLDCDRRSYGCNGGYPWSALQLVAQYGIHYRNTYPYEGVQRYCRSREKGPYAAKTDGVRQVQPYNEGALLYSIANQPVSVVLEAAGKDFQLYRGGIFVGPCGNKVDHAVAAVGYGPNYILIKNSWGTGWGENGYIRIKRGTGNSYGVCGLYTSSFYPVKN
# [4] = biological target: Catechol O-methyltransferase (Homo sapiens) (UniProt P21964); experiment: Confirmatory Screen for Target Class Profiling of Small Molecule Inhibitors of Methyltransferases (AID 1745852; calls by dose curve; note: potency is the fitted concentration of half-maximal effect); conditions: MTase-Glo luminescence, SAH detection, recombinant enzyme; measured here: COMT max response; stronger effect = lower value
# Chain of Catechol O-methyltransferase (Homo sapiens) (P21964 whole entry, looked up): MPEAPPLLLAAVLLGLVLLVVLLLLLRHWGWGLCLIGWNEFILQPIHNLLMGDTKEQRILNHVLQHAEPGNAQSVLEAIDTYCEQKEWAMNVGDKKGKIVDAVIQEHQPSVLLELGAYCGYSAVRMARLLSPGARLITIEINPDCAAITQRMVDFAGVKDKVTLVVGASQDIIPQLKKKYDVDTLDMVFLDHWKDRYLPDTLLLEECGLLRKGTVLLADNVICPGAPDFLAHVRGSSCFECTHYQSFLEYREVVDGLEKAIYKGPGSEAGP
# [5] = biological target: Guanidinoacetate N-methyltransferase (Homo sapiens) (UniProt Q14353); experiment: as above; conditions: MTase-Glo luminescence, SAH detection, recombinant enzyme; activity change, negative = inhibition: at 57.3 µM (top of the series)
# [6] = biological target: Nicotinamide N-methyltransferase (Homo sapiens) (UniProt P40261); experiment: as above; conditions: MTase-Glo luminescence, SAH detection, recombinant enzyme; measured here: NNMT max response; stronger effect = lower value
# Chain of Nicotinamide N-methyltransferase (Homo sapiens) (P40261 whole entry, looked up): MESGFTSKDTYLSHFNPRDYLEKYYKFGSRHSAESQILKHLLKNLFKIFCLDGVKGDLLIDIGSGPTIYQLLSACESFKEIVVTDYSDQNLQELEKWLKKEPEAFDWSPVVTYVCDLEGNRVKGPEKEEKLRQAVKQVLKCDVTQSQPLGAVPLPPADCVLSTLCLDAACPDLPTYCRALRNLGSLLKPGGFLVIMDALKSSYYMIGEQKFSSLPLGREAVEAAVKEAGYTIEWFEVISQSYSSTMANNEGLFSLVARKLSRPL
# [7] = biological target: Phenylethanolamine N-methyltransferase (Homo sapiens) (UniProt P11086); experiment: as above; conditions: MTase-Glo luminescence, SAH detection, recombinant enzyme; measured here: PNMT max response; stronger effect = lower value
# Chain of Phenylethanolamine N-methyltransferase (Homo sapiens) (P11086 whole entry, looked up): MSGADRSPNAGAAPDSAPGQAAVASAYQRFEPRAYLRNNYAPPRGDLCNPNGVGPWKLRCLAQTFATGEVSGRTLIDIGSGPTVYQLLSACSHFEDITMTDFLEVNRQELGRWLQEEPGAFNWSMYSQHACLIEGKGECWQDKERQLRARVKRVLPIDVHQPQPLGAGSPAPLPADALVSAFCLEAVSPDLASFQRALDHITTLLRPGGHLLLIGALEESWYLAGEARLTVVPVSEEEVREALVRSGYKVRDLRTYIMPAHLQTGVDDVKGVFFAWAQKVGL
# [8] = biological target: Rap guanine nucleotide exchange factor 3 (Homo sapiens) (UniProt O95398); experiment: Confirmatory qHTS for antagonist of cAMP-regulated guanine nucleotide exchange factor 3 (EPAC1) (AID 1645880); note: nearly all actives have a fitted effect of over 55% in size; note: potency is the fitted concentration of half-maximal effect
# Chain of Rap guanine nucleotide exchange factor 3 (Homo sapiens) (O95398 whole entry, looked up): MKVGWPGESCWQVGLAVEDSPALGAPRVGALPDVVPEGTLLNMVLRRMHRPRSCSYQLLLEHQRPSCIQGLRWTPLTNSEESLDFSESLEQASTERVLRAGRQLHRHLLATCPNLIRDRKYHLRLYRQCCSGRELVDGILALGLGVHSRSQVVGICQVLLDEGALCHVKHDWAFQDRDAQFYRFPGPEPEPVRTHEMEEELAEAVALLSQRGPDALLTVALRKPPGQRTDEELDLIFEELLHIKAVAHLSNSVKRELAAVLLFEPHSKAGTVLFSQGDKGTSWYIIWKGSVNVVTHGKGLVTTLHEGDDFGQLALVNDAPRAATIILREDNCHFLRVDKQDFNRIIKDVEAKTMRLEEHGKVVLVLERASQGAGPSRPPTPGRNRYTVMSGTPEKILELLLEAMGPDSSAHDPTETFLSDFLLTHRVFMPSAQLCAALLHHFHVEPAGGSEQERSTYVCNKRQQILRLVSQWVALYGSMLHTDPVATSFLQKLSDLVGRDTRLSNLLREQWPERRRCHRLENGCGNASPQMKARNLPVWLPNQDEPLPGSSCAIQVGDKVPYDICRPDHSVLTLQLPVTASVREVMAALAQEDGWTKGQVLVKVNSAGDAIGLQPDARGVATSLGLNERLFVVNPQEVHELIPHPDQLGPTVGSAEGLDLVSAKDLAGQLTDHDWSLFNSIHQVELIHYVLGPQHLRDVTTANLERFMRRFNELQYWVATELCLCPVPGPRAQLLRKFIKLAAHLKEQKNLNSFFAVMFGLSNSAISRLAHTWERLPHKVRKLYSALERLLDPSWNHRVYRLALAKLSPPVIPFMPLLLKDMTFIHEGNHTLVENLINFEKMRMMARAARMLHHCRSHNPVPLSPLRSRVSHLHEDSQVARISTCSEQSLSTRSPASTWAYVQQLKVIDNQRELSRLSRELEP
# Procedure, shortened: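 Released BODIPY-GDP fluoresces less than Rap1-bound BODIPY-GDP; the signal is followed at 480/540 nm at 5-min intervals over 30 min, after 5 min at room temperature. Reactions contain 100 nM EPAC1, 250 nM RAP1B-BODIPY-GDP and 50 uM GDP; results are normalized to ATA and DMSO.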
# [9] = biological target: Rap guanine nucleotide exchange factor 3 (Homo sapiens) (UniProt O95398); experiment: Confirmatory qHTS for agonist of cAMP-regulated guanine nucleotide exchange factor 3 (EPAC1) (AID 1645881); note: nearly all actives have a fitted effect of over 75% in size; note: potency is the fitted concentration of half-maximal effect
# [10] = biological target: Rap guanine nucleotide exchange factor 4 (Homo sapiens) (UniProt Q8WZA2); experiment: Confirmatory qHTS for antagonist of cAMP-regulated guanine nucleotide exchange factor 4 (EPAC2) (AID 1645885); note: potency is the fitted concentration of half-maximal effect; nearly all actives have a fitted effect of over 25% in size
# Chain of Rap guanine nucleotide exchange factor 4 (Homo sapiens) (Q8WZA2 whole entry, looked up, the tested form may be a part): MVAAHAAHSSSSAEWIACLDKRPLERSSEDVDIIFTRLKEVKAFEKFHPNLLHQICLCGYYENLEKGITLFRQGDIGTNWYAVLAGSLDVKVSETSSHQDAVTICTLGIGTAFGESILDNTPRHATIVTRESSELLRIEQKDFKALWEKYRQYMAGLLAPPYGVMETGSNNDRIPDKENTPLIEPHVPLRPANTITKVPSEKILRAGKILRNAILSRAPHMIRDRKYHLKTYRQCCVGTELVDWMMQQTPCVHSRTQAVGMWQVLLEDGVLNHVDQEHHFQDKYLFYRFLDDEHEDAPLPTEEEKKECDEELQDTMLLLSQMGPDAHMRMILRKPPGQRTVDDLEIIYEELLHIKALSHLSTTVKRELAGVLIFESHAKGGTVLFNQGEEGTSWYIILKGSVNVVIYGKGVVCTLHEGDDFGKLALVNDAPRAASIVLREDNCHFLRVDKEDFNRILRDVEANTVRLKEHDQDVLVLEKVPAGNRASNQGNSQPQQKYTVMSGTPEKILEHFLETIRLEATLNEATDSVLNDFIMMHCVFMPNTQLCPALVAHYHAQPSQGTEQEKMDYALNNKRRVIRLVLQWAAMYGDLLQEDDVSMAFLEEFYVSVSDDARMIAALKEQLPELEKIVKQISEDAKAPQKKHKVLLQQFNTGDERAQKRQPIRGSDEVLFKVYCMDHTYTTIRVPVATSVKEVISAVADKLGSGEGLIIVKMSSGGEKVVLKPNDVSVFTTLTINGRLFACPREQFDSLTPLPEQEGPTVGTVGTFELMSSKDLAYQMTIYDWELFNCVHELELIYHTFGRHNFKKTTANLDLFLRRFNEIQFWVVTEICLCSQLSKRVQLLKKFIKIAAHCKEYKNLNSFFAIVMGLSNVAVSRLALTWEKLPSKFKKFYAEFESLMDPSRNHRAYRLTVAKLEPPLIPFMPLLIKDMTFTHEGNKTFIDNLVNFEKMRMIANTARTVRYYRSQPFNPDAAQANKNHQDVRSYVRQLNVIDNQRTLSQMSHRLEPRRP
# [11] = biological target: Rap guanine nucleotide exchange factor 4 (Homo sapiens) (UniProt Q8WZA2); experiment: Confirmatory qHTS for agonist of cAMP-regulated guanine nucleotide exchange factor 4 (EPAC2) (AID 1645884);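 note: nucleotide exchange releases bodipy-GDP from Rap1 and this lowers its fluorescence; nearly all actives have a fitted effect of over 65% in size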; note: potency is the fitted concentration of half-maximal effect
# [12] = Primary qHTS for inhibitors of nuclear receptor binding SET domain protein 2 (NSD2) in an isogenic RCH-ACV NSD2 p.E1099K mutant (9B) (AID 1645876); note: nearly all actives have a fitted effect of over 70% in size
# [13] = Primary qHTS for inhibitors of nuclear receptor binding SET domain protein 2 (NSD2) in an RCH-ACV wild type WT cells (2C) (AID 1645877); note: nearly all actives have a fitted effect of over 70% in size
# [14] = NCATS anti-infectives library activity on HEK293 viability as a counter-qHTS vs the C. elegans viability qHTS (AID 1745854)
# Procedure, shortened: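 CellTiter-Glo luminescence, read on a CCD imager, scored viability of HEK293 cells after 24 hr compound exposure at 37C. Library tested in several concentrations, 1:5 steps, up to 41.7 uM; digitonin served as control.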
smiles,measurement,setting,value
CC[C@@H]1Cc2cc(O)ccc2C2=C1c1ccc(O)cc1C[C@H]2CC,Potency,[1],inactive
same,Potency,[2],inactive
same,Potency,[3],inactive
same,Potency,Papain (Carica papaya),5.01 µM (active)
same,activity,[4],9.67%
same,Potency,[5],43.2 µM (active)
same,activity,[6],-26.8%
same,activity,[7],-50.4%
c1ccc(C(NCc2cccnc2)(c2ccccc2)c2ccccc2)cc1,Potency,[1],inactive
same,Potency,[2],inactive
same,Potency,[3],inactive
same,Potency,Papain (Carica papaya),inactive
same,Potency,[8],inactive
same,Potency,[9],inactive
same,Potency,[10],1.11 µM (active)
CC(/C=C/c1cccc(Oc2ccc(F)cc2)c1)N(O)C(N)=O (stereo not given),Potency,[1],inactive
same,Potency,[2],inactive
same,Potency,[3],inactive
same,Potency,[8],inactive
same,Potency,[9],inactive
same,Potency,[11],inactive
same,Potency,[10],44.1 µM (active)
CC(O)C(O)[C@H]1CNc2nc(N)[nH]c(=O)c2N1 (stereo not given in full),Potency,[1],inactive
same,Potency,[2],inactive
same,Potency,[3],inactive
same,Potency,Papain (Carica papaya),25.1 µM (active)
same,activity,[4],-9.57%
same,"activity change, negative = inhibition",[5],4.12%
same,activity,[6],-14.2%
same,activity,[7],-4.71%
O=C(O)/C=C/c1ccc(O)c(O)c1,Potency,[1],inactive
same,Potency,[2],inactive
same,Potency,[3],inactive
same,Potency,Papain (Carica papaya),inactive
same,activity,[4],150%
same,"activity change, negative = inhibition",[5],0.674%
same,activity,[6],-14.8%
same,activity,[7],-0.851%
O=C(O)Cc1ccc(O)c(O)c1,Potency,[1],inactive
same,Potency,[2],inactive
same,Potency,[3],inactive
same,activity,[4],122%
same,"activity change, negative = inhibition",[5],5.19%
same,activity,[6],0.212%
same,activity,[7],4.32%
Nc1ncnc2c1nc(Sc1ccc(Cl)cc1)n2[C@H]1OC2COP(=O)(O)O[C@@H]2C1O (stereo not given in full),Potency,[1],inactive
same,Potency,[2],inactive
same,Potency,[3],inactive
same,Potency,Papain (Carica papaya),inactive
same,Potency,[8],0.789 µM (active)
same,Potency,[9],0.998 µM (active)
same,Potency,[11],1.77 µM (active)
same,Potency,[10],1.97 µM (active)
CC(C)(CO)Cc1cc(C(C)(C)C)c(O)c(C(C)(C)C)c1,Potency,[1],inactive
same,Potency,[2],inactive
same,Potency,[3],inactive
same,Potency,Papain (Carica papaya),inactive
same,Potency,[9],inactive
same,Potency,[11],inactive
same,Potency,[10],49.4 µM (active)
NC[C@@H]1O[C@H](c2ccccc2)Cc2c1ccc(O)c2O,Potency,[1],inactive
same,Potency,[2],inactive
same,Potency,[3],inactive
same,Potency,Papain (Carica papaya),inactive
Cn1cc(C(F)(F)F)nc1-c1ccc(OCC(O)CNCCOc2ccc(O)c(C(N)=O)c2)cc1 (stereo not given),Potency,[1],inactive
same,Potency,[2],inactive
same,Potency,[3],inactive
same,Potency,Papain (Carica papaya),inactive
CSc1nc(N)c2ncn([C@@H]3O[C@H](COP(=O)(O)OP(=O)(O)O)C(O)[C@H]3O)c2n1 (stereo not given in full),Potency,[1],inactive
same,Potency,[2],inactive
same,Potency,[3],inactive
same,Potency,Papain (Carica papaya),inactive
NC/C=C\C(=O)O,Potency,[1],inactive
same,Potency,[2],inactive
same,Potency,[3],inactive
same,Potency,Papain (Carica papaya),inactive
same,activity,[4],-3.77%
same,"activity change, negative = inhibition",[5],4.36%
same,activity,[6],-7.89%
same,activity,[7],2.22%
Clc1nccc2c1ccc1ccccc12,Potency,[1],inactive
same,Potency,[2],inactive
same,Potency,[3],inactive
same,Potency,Papain (Carica papaya),inactive
same,activity,[4],4.56%
same,"activity change, negative = inhibition",[5],3.35%
same,activity,[6],-11.8%
same,activity,[7],-6.62%
CC1CCN=C(N)S1 (stereo not given),Potency,[1],inactive
same,Potency,[2],inactive
same,Potency,[3],inactive
same,Potency,Papain (Carica papaya),inactive
same,activity,[4],4.68%
same,"activity change, negative = inhibition",[5],0.929%
same,activity,[6],-17.8%
same,activity,[7],-0.769%
C=CCN1CCc2c(cc(O)c(O)c2Br)[C@@H](c2ccccc2)C1,Potency,[1],inactive
same,Potency,[2],inactive
same,Potency,[3],inactive
same,Potency,Papain (Carica papaya),inactive
same,activity,[4],62%
same,"activity change, negative = inhibition",[5],5.44%
same,activity,[6],-9.94%
same,activity,[7],-1.34%
CCCc1c(-c2ccc(O)cc2)nn(-c2ccc(O)cc2)c1-c1ccc(O)cc1,Potency,[1],inactive
same,Potency,[2],inactive
same,Potency,[3],inactive
same,Potency,Papain (Carica papaya),inactive
same,activity,[4],-7.84%
same,Potency,[5],43.2 µM (active)
same,activity,[6],-57.1%
same,activity,[7],-22%
CC1=C(/C=C/C(C)=C/C=C/C(C)=C\C(=O)O)C(C)(C)CCC1,Potency,[1],inactive
same,Potency,[2],inactive
same,Potency,[3],inactive
same,Potency,Papain (Carica papaya),inactive
same,Potency,[12],inactive
same,Potency,[13],inactive
C=CCN1CCc2cc(O)c(O)cc2C(c2ccccc2)C1 (stereo not given),Potency,[1],inactive
same,Potency,[2],inactive
same,Potency,[3],inactive
same,Potency,Papain (Carica papaya),inactive
same,activity,[4],101%
same,"activity change, negative = inhibition",[5],8.51%
same,activity,[6],-4.37%
same,activity,[7],-2.84%
NC(=O)c1ccccc1,Potency,[1],inactive
same,Potency,[2],inactive
same,Potency,[3],inactive
same,Potency,Papain (Carica papaya),inactive
same,outcome,[14],inactive
CCN(CC)CCOC(=O)c1cc(Cl)c(N)cc1OC,Potency,[1],inactive
same,Potency,[2],inactive
same,Potency,[3],inactive
same,Potency,Papain (Carica papaya),inactive
CNc1ncnc2c1ncn2[C@H]1C[C@H](OP(=O)(O)O)[C@@H](COP(=O)(O)O)O1,Potency,[1],inactive
same,Potency,[2],inactive
same,Potency,Papain (Carica papaya),inactive
OC[C@H]1O[C@H](n2cnc3c(N[C@H]4CCC[C@@H]4O)ncnc32)[C@H](O)[C@@H]1O,Potency,[1],inactive
same,Potency,[2],inactive
same,Potency,Papain (Carica papaya),inactive
O=C(O)CCC(=O)N1CCCC1C(=O)O (stereo not given),Potency,[1],inactive
same,Potency,[2],inactive
same,Potency,Papain (Carica papaya),inactive
CC(=O)O[C@H]1CC2(C)[C@@H](C[C@@H](O)[C@H]3[C@@]4(C)CC[C@@H](O)[C@@H](C)[C@@H]4CC[C@@]32C)C1=C(CCC=C(C)C)C(=O)O (stereo not given in full),Potency,[1],inactive
same,Potency,[2],inactive
same,Potency,Papain (Carica papaya),inactive
Cc1ccccc1/C=C/C1=NCCN1,Potency,[1],inactive
same,Potency,[2],inactive
same,Potency,Papain (Carica papaya),inactive
Oc1ccc(/C=C/c2ccc(/C=C/c3ccc(O)cc3)c(Br)c2)cc1,Potency,[1],inactive
same,Potency,[2],inactive
same,Potency,Papain (Carica papaya),inactive
Nc1nc2c(nc(Br)n2C2OC3COP(=O)(O)O[C@@H]3C2O)c(=O)[nH]1 (stereo not given in full),Potency,[1],inactive
same,Potency,[2],inactive
same,Potency,Papain (Carica papaya),inactive
CC1C(=O)N(C)C(=O)c2nc[nH]c21 (stereo not given),Potency,[1],inactive
same,Potency,[2],inactive
same,Potency,Papain (Carica papaya),inactive
NC1(C(=O)O)CC1,Potency,[1],inactive
same,Potency,[2],inactive
same,Potency,Papain (Carica papaya),inactive
c1ccc(C2CN3CCSC3=N2)cc1 (stereo not given),Potency,[1],inactive
same,Potency,[2],inactive
same,Potency,Papain (Carica papaya),inactive
O=c1[nH]c2cc(Cl)ccc2c(O)c1-c1ccc(Oc2ccccc2)cc1,Potency,[1],inactive
same,Potency,[2],inactive
same,Potency,Papain (Carica papaya),inactive
Cc1cccc(C2CN(C)CCc3c2cc(O)c(O)c3Cl)c1 (stereo not given),Potency,[1],inactive
same,Potency,[2],inactive
same,Potency,Papain (Carica papaya),inactive
CCOC(=O)C12CC1/C(=N/O)c1ccccc1O2 (stereo not given),Potency,[1],inactive
same,Potency,[2],inactive
same,Potency,Papain (Carica papaya),inactive
N=C(N)c1ccc(N)cc1,Potency,[1],inactive
same,Potency,[2],inactive
same,Potency,Papain (Carica papaya),inactive
NC(=O)CC[C@H](N)C(=O)O,Potency,[1],inactive
same,Potency,[2],inactive
same,Potency,Papain (Carica papaya),inactive
